The target of assay [1] is Rap guanine nucleotide exchange factor 3 (Homo sapiens) (UniProt O95398). Kind of assay: Confirmatory qHTS for antagonist of cAMP-regulated guanine nucleotide exchange factor 3 (EPAC1) (AID 1645880). Also: nearly all actives have a fitted effect of over 55% in size. Also: potency is read from the fitted curve at half-maximal effect. A digest of the protocol:
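Nucleotide exchange uses 100 nM EPAC1, 250 nM RAP1B-BODIPY-GDP and 50 uM GDP, with compounds in a concentration-titration series. After 5 min at room temperature, fluorescence (480 nm ex/540 nm em) is read every 5 min for 30 min. Data are normalized to control ATA and DMSO.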

Assay [2] has the same target. Kind of assay: Confirmatory qHTS for agonist of cAMP-regulated guanine nucleotide exchange factor 3 (EPAC1) (AID 1645881). Also: nearly all actives have a fitted effect of over 75% in size. Also: potency is read from the fitted curve at half-maximal effect.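 As to activation: EPAC1 catalysed release of BODIPY-GDP from Rap1B seen as fluorescence loss; 100% = effect of cAMP agonist control.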 In general terms: In qHTS, concentration-response curves come from the screen itself.
Assay [3] concerns the target Rap guanine nucleotide exchange factor 4 (Homo sapiens) (UniProt Q8WZA2). Kind of assay: Confirmatory qHTS for agonist of cAMP-regulated guanine nucleotide exchange factor 4 (EPAC2) (AID 1645884).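 Also: nucleotide exchange releases bodipy-GDP from Rap1 and this lowers its fluorescence; nearly all actives have a fitted effect of over 65% in size.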 Also: potency is read from the fitted curve at half-maximal effect. As to activation: % is scaled to controls: 0 for no effect and ±100 for the full control effect.
Assay [4] shares this target. Kind of assay: Confirmatory qHTS for antagonist of cAMP-regulated guanine nucleotide exchange factor 4 (EPAC2) (AID 1645885). Also: nearly all actives have a fitted effect of over 25% in size. Also: potency is read from the fitted curve at half-maximal effect. As to activity change, negative = inhibition: % is scaled to controls: 0 for no effect and ±100 for the full control effect.
Assay [5] addresses Rap guanine nucleotide exchange factor 3 (Homo sapiens) (UniProt O95398). Kind of assay: Counterscreen qHTS for antagonist of cAMP-regulated guanine nucleotide exchange factor 3 (EPAC1) (AID 1645888).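 Also: fluorescence loss as bound BODIPY-GDP is released from Rap1B; % of control where 0% means no effect.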 A digest of the protocol:
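Measured: fluorescence of BODIPY-GDP bound to Rap1B, which falls as exchange proceeds. Conditions include 50 uM competing GDP, 5 and 30 min reads, and a later cAMP challenge for antagonist detection.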
Background: The purpose of a counterscreen is to sort out artefacts and off-target activity.

Inconclusive results are not listed. Values without a mark were called inactive. Calls of active or inactive are those of the source. Calls follow the shape of the dose curve; as a rule, active = well fitted curve in the direction sought with a large enough effect; inconclusive = small, poorly fitted or top-dose-only effect, or another doubt; inactive = no such curve, though single readings can be large; an effect the other way counts as inactive or inconclusive.

Sequence of Rap guanine nucleotide exchange factor 3 (Homo sapiens) (O95398 whole entry, looked up): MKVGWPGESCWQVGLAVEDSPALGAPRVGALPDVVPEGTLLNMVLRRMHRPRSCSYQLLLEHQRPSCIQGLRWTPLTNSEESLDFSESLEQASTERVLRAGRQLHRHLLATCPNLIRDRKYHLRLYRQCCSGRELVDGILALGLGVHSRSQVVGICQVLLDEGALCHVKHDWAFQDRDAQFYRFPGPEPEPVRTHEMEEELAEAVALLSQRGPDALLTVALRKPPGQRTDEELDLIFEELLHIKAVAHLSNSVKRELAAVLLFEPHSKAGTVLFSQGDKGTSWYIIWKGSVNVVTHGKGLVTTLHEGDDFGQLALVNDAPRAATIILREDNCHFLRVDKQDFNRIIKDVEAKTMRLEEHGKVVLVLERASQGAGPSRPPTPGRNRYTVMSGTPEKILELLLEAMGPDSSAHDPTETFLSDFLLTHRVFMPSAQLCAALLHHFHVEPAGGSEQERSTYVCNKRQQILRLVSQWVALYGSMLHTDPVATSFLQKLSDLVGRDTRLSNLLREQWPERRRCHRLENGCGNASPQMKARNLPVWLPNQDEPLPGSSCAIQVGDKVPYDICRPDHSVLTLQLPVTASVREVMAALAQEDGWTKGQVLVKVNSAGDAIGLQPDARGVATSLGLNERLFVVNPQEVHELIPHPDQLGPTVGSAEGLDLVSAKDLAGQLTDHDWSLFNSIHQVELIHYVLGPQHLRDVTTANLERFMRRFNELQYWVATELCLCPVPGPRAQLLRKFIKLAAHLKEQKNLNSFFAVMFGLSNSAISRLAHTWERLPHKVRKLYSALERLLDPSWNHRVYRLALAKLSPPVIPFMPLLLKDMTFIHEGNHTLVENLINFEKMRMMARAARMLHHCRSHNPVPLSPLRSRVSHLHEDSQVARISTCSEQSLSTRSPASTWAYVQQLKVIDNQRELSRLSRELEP
Sequence of Rap guanine nucleotide exchange factor 4 (Homo sapiens) (Q8WZA2 whole entry, looked up): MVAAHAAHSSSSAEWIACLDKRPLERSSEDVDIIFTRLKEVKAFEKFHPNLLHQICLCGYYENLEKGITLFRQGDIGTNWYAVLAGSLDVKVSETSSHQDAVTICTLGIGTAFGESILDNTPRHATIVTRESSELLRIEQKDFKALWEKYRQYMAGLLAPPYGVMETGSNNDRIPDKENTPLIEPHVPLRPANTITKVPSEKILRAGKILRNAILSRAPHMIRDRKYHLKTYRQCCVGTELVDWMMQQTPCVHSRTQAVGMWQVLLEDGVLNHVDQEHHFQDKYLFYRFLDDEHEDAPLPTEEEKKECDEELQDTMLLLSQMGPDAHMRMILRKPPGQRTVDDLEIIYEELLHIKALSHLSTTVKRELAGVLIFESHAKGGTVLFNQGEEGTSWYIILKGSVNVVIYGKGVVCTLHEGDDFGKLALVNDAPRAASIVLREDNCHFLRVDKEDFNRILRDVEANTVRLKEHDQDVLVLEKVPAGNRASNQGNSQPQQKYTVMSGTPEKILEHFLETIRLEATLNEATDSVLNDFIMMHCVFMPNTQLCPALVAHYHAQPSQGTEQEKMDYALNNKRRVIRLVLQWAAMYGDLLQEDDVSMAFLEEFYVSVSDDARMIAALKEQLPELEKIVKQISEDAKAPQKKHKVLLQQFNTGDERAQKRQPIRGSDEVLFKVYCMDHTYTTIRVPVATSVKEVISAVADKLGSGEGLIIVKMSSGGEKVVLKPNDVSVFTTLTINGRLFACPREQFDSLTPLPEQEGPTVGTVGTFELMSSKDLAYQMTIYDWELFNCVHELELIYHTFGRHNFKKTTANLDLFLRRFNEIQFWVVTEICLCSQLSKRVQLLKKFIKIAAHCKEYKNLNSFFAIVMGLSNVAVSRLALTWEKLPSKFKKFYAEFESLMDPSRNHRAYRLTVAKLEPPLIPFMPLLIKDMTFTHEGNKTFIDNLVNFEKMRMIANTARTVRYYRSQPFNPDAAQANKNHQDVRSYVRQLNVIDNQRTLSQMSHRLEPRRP

As to `CC1=C(C(=O)OC2CCCC2)C(c2c(Cl)cccc2Cl)CC(=O)N1` (stereo not given), the Potency result in assay [1], in assay [2], in assay [3], in assay [4] and in assay [5] was “inactive” each time.

As for `COc1cccc(Cn2c(=O)cc(C)c3c(C)nn(C)c32)c1`, the Potency entry in assay [1], in assay [2], in assay [3], in assay [4] and in assay [5] was “inactive” in each case.

`COc1ccc(-n2nnnc2SCC(=O)c2ccc(O)c(O)c2)cc1`: the Potency in assay [1] is 9.53 µM (active). Further, the Potency result in assay [2], in assay [3], in assay [4] and in assay [5] was “inactive” in each case.

As to `C[C@@H]1CN([C@@H](C)CO)S(=O)(=O)c2ccc(Br)cc2O[C@H]1CN(C)Cc1ccccc1F`, the Potency result in assay [1], in assay [2], in assay [3], in assay [4] and in assay [5] was “inactive” each time.

As for `O=C(CSc1nnc(CCc2ccccc2)n1-c1ccc(Cl)cc1)NCc1ccccc1`, the Potency entry in assay [1], in assay [2], in assay [3], in assay [4] and in assay [5] was “inactive” each time.

Take `COc1ccc(N/C=C2\CCc3ccccc3C2=O)cc1`: the Potency entry in assay [1], in assay [4] and in assay [5] was “inactive” throughout. The Potency in assay [2] was 89.1 µM (active); in assay [3] it was 100 µM (active).

Consider `CC1(c2ccccc2)CC(C)(C)N2C(=O)Cc3cccc1c32` (stereo not given), for which the Potency entry in assay [1], in assay [2], in assay [3] and in assay [5] was “inactive” throughout. In addition, the Potency in assay [4] is 33.8 µM (active).

Take `COc1cc2ccccc2cc1C(=O)N1CC(C)CC(C)C1` (stereo not given): the Potency entry in assay [1], in assay [2] and in assay [4] was “inactive” each time. Moreover, in assay [3], the activation was 1.37% [at 17.1 µM, percent relative to cAMP agonist control]. The activity change, negative = inhibition in assay [5] is 1.39% [at 30.8 µM].

On to `CCSc1nc2ccccc2c(=O)n1C1CCOC(C)(C)C1` (stereo not given), for which the Potency entry in assay [1], in assay [2], in assay [3], in assay [4] and in assay [5] was “inactive” throughout.

`CCOc1ccccc1NC1c2ccccc2C(=O)N1Cc1ccco1` (stereo not given): the Potency result in assay [1], in assay [2], in assay [3], in assay [4] and in assay [5] was “inactive” in each case.

In the case of `CC1=NOC(=O)/C1=C\c1ccc(-c2cc(Cl)ccc2Cl)o1`, the Potency in assay [1] is 23.9 µM (active); in assay [4], 75.7 µM (active). The Potency entry in assay [2], in assay [3] and in assay [5] was “inactive” in each case.

With `O=C1OC(c2ccc3ccccc3c2O)(c2ccc3ccccc3c2O)c2ccccc21`, in assay [1], the Potency is 75.7 µM (active). Besides, the Potency result in assay [2], in assay [3], in assay [4] and in assay [5] was “inactive” in each case.

`Cc1c(C(=O)N2c3ccccc3CC2C)oc2ccccc12` (stereo not given): the Potency result in assay [1], in assay [2], in assay [3], in assay [4] and in assay [5] was “inactive” throughout.

Regarding `O=C(O)CN1C(=O)/C(=C\c2cc(Br)ccc2OCc2ccccc2F)SC1=S`, the Potency in assay [1] is 35.5 µM (active). Moreover, the Potency result in assay [2] and in assay [4] was “inactive” throughout. The activation in assay [3] is 4.56% [at 17.1 µM, percent relative to cAMP agonist control]. Moreover, the activity change, negative = inhibition in assay [5] is 18.9% [at 30.8 µM].

As to `O=C(OCC(=O)N1CCN(S(=O)(=O)c2ccc(Cl)cc2)CC1)c1cccc(OC(F)F)c1`, the Potency result in assay [1], in assay [2] and in assay [4] was “inactive” each time. The activation in assay [3] is 0.331% [at 17.1 µM, percent relative to cAMP agonist control]. Also, in assay [5], the activity change, negative = inhibition was -17.2% [at 30.8 µM].

Regarding `CCCC(C(=O)Nc1ccc(C)c(S(=O)(=O)N2CCOCC2)c1)c1ccccc1` (stereo not given), the Potency entry in assay [1], in assay [2] and in assay [4] was “inactive” throughout. In addition, the activation in assay [3] was 4.3% [at 17.1 µM, percent relative to cAMP agonist control]. Also, the activity change, negative = inhibition in assay [5] is -29.6% [at 30.8 µM].

Source of the values: PubChem BioAssay (NCATS).
